Test results as given in ChEMBL document CHEMBL1201862, “PubChem BioAssay data set” (2004).
Among all 410,000 compounds or so, about 5,100 (1.2%) were called active. Another 8% or so got no clear call; they are omitted. No cut-off for these calls is given here. Many of the other results were omitted from the sample, so actives are more common in it than they were.

assay: High Throughput Screening for Foot and Mouth Disease Virus Antivirals.; assay type: functional; settings: read-out: Potency

Row | Compound | AC50
1 | CN(C)CCNC(=O)C1CCN(Cc2cc3ccccc3n2Cc2ccccc2)CC1 | 398 µM (active)
